Measured values as given in PubChem BioAssay AID1159580 (chemical genetic matrix, 2015).
In all, about 5,500 compounds went through this assay and about 2,000 (36%) were called active. Inconclusive results (about 18%) are left out. No stated cut-off is given here; in the data, active means normalized growth mostly below about 0.91 (no sharp cut-off); inconclusive means no clear call, values can overlap the other calls; inactive means mostly above about 0.92. This is one part of the list.

Assay: chemical genetic growth profiling, strain panel (AID 1159580);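 further: tested at 20 µM; growth read once vehicle control cultures reached saturation at 30 °C; 1 = growth at the plate median or of vehicle wells; lower values mean less growth of the strain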
Details: growth OD

Measured: normalized growth

CCOP(=S)(OCC)Oc1nc(Cl)c(Cl)cc1Cl
inactive: S. cerevisiae deletion strains, locus YJR075W, strain HOC1, active compounds read low 0.999 | S. cerevisiae deletion strains, locus YKL009W, strain mrt4, active compounds read low 1 | S. cerevisiae deletion strains, locus YKL068W, active compounds read low 0.99 | S. cerevisiae deletion strains, locus YKL085W, strain MDH1 (second series), active compounds read low 0.996 | S. cerevisiae deletion strains, locus YKL085W, strain MDH1, active compounds read low 0.996 | S. cerevisiae deletion strains, locus YKL160W, strain elf1, active compounds read low 0.974 | S. cerevisiae deletion strains, locus YKL190W, strain CNB1, active compounds read low 0.996 | S. cerevisiae deletion strains, locus YKR001C, strain vps1, active compounds read low 0.937 | S. cerevisiae deletion strains, locus YKR026C, strain gcn3, active compounds read low 0.957 | S. cerevisiae deletion strains, locus YKR091W, strain srl3, active compounds read low 0.948 | S. cerevisiae deletion strains, locus YLL001W, strain dnm1, active compounds read low 0.927 | S. cerevisiae deletion strains, locus YLL026W, active compounds read low 0.982 | S. cerevisiae deletion strains, locus YLL041C, strain sdh2, active compounds read low 0.954 | S. cerevisiae deletion strains, locus YLR027C, strain aat2, active compounds read low 0.967 | S. cerevisiae deletion strains, locus YLR039C, strain RIC1, active compounds read low 0.898 | S. cerevisiae deletion strains, locus YLR058C, strain SHM2, active compounds read low 0.998 | S. cerevisiae deletion strains, locus YLR102C, strain apc9, active compounds read low 0.986 | S. cerevisiae deletion strains, locus YLR258W, strain gsy2, active compounds read low 0.965 | S. cerevisiae deletion strains, locus YLR262C, strain YPT6, active compounds read low 0.945 | S. cerevisiae deletion strains, locus YLR268W, strain sec22, active compounds read low 0.986 | S. cerevisiae deletion strains, locus YLR330W, strain CHS5, active compounds read low 1 | S. cerevisiae deletion strains, locus YLR342W, strain FKS1 (second series), active compounds read low 1.05 | S. cerevisiae deletion strains, locus YLR342W, strain FKS1, active compounds read low 0.945 | S. cerevisiae deletion strains, locus YLR357W, strain rsc2, active compounds read low 0.932 | S. cerevisiae deletion strains, locus YLR370C, strain arc18, active compounds read low 0.981 | S. cerevisiae deletion strains, locus YLR371W, strain rom2, active compounds read low 0.999 | S. cerevisiae deletion strains, locus YLR384C, strain iki3, active compounds read low 0.989 | S. cerevisiae deletion strains, locus YLR418C, strain cdc73, active compounds read low 0.938 | S. cerevisiae deletion strains, locus YML016C, strain PPZ1, active compounds read low 1 | S. cerevisiae deletion strains, locus YML032C, strain rad52, active compounds read low 0.979 | S. cerevisiae deletion strains, locus YML120C, strain ndi1, active compounds read low 0.946 | S. cerevisiae deletion strains, locus YML124C, strain tub3, active compounds read low 0.99 | S. cerevisiae deletion strains, locus YMR058W, strain fet3, active compounds read low 0.921 | S. cerevisiae deletion strains, locus YMR078C, strain ctf18, active compounds read low 0.984 | S. cerevisiae deletion strains, locus YMR125W, strain sto1, active compounds read low 0.97 | S. cerevisiae deletion strains, locus YMR129W, active compounds read low 0.953 | S. cerevisiae deletion strains, locus YMR223W, strain ubp8, active compounds read low 0.988 | S. cerevisiae deletion strains, locus YMR231W, strain pep5, active compounds read low 0.968 | S. cerevisiae deletion strains, locus YMR263W, strain SAP30, active compounds read low 1.04 | S. cerevisiae deletion strains, locus YMR307W, strain GAS1, active compounds read low 0.873 | S. cerevisiae deletion strains, locus YNL067W, strain RPL9B, active compounds read low 1 | S. cerevisiae deletion strains, locus YNL128W, strain TEP1, active compounds read low 1.01 | S. cerevisiae deletion strains, locus YNL153C, strain GIM3, active compounds read low 1.01 | S. cerevisiae deletion strains, locus YNL209W, strain ssb2, active compounds read low 0.995 | S. cerevisiae deletion strains, locus YNL233W, strain BNI4, active compounds read low 0.993 | S. cerevisiae deletion strains, locus YNL248C, strain rpa49, active compounds read low 0.93 | S. cerevisiae deletion strains, locus YNL250W, strain rad50, active compounds read low 0.974 | S. cerevisiae deletion strains, locus YNL271C, strain bni1, active compounds read low 0.996 | S. cerevisiae deletion strains, locus YNL298W, strain CLA4, active compounds read low 0.983 | S. cerevisiae deletion strains, locus YNL307C, strain MCK1, active compounds read low 0.932 | S. cerevisiae deletion strains, locus YNL322C, strain KRE1 (second series), active compounds read low 0.943 | S. cerevisiae deletion strains, locus YNL322C, strain KRE1, active compounds read low 0.998 | S. cerevisiae deletion strains, locus YNR049C, strain mso1, active compounds read low 0.959 | S. cerevisiae deletion strains, locus YNR052C, strain pop2, active compounds read low 0.994 | S. cerevisiae deletion strains, locus YOL006C, strain TOP1, active compounds read low 0.861 | S. cerevisiae deletion strains, locus YOL012C, strain htz1 0.789 | S. cerevisiae deletion strains, locus YOL147C, strain pex11, active compounds read low 0.977 | S. cerevisiae deletion strains, locus YOR001W, strain rrp6, active compounds read low 0.986 | S. cerevisiae deletion strains, locus YOR061W, strain CKA2, active compounds read low 0.998 | S. cerevisiae deletion strains, locus YOR069W, strain VPS5, active compounds read low 0.997 | S. cerevisiae deletion strains, locus YOR070C, strain gyp1, active compounds read low 0.982 | S. cerevisiae deletion strains, locus YOR080W, strain dia2, active compounds read low 1 | S. cerevisiae deletion strains, locus YOR083W, strain WHI5, active compounds read low 0.923 | S. cerevisiae deletion strains, locus YOR136W, strain idh2, active compounds read low 0.992 | S. cerevisiae deletion strains, locus YOR144C, strain elg1, active compounds read low 0.987 | S. cerevisiae deletion strains, locus YOR184W, strain ser1, active compounds read low 0.99 | S. cerevisiae deletion strains, locus YOR265W, strain rbl2, active compounds read low 0.976 | S. cerevisiae deletion strains, locus YOR290C, strain snf2, active compounds read low 0.941 | S. cerevisiae deletion strains, locus YOR316C, strain cot1, active compounds read low 0.991 | S. cerevisiae deletion strains, locus YPL051W, strain arl3, active compounds read low 0.974 | S. cerevisiae deletion strains, locus YPL055C, strain LGE1, active compounds read low 1.04 | S. cerevisiae deletion strains, locus YPL078C, strain atp4, active compounds read low 0.97 | S. cerevisiae deletion strains, locus YPL106C, strain sse1, active compounds read low 0.933 | S. cerevisiae deletion strains, locus YPL240C, strain hsp82, active compounds read low 0.979 | S. cerevisiae deletion strains, locus YPL241C, strain CIN2, active compounds read low 1 | S. cerevisiae deletion strains, locus YPR119W, strain clb2, active compounds read low 0.974 | S. cerevisiae deletion strains, locus YPR141C, strain kar3, active compounds read low 0.986 | S. cerevisiae deletion strains, locus YPR163C, strain tif3, active compounds read low 1.02 | S. cerevisiae deletion strains, locus YPR167C, strain met16, active compounds read low 0.99 | S. cerevisiae deletion strains, strain wtn01, active compounds read low 0.991 | S. cerevisiae strains, strain wild type, active compounds read low 0.995
active: S. cerevisiae deletion strains, locus YLR221C, strain rsa3, active compounds read low 0.852 | S. cerevisiae deletion strains, locus YLR262C, strain YPT6 (second series), active compounds read low 0.724 | S. cerevisiae deletion strains, locus YLR320W, strain mms22, active compounds read low 0.828 | S. cerevisiae deletion strains, locus YMR205C, strain PFK2, active compounds read low 0.842 | S. cerevisiae deletion strains, locus YNL071W, strain lat1, active compounds read low 0.526 | S. cerevisiae deletion strains, locus YOR106W, strain vam3, active compounds read low 0.844 | S. cerevisiae deletion strains, locus YOR270C, strain vph1, active compounds read low 0.441
